Test results from the supplement of paper PMC10849652.
Targets with a hit are over-represented here; the source holds about 8,800 in all. About 0.5% of all pairs of compound and target were hits.

compound: O=C(O)c1ccc2c(c1)nc(Nc1cccc(Cl)c1)c1ccncc12 [silmitasertib]; test: log2 fold change, soluble protein after heating vs DMSO (PISA); higher = thermal stabilisation; K562 lysate, 10 uM; active = over 0.2 and 3.5 SD of the protein, either way, in both replicates (recomputed)
Summary of the method: (§1)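 K562 pellets were dounce-homogenised in PBS pH 7.4 with 1 mM MgCl2, and the crude extract at 1 mg/mL protein was treated with 10 μM compound for 30 min. Aliquots were heated for 3 min across 48°C-58°C, pooled, and brought to 0.5% NP-40 at 4°C; soluble protein was the supernatant after 21,000xg for 90 min. Soluble protein was quantified by TMTpro 16plex LC-MS/MS with channel sums equalised, and reported as log2 fold change in thermal stability against DMSO controls, with values from duplicates.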

Chain of UniProt P30622 (P30622 whole entry, looked up): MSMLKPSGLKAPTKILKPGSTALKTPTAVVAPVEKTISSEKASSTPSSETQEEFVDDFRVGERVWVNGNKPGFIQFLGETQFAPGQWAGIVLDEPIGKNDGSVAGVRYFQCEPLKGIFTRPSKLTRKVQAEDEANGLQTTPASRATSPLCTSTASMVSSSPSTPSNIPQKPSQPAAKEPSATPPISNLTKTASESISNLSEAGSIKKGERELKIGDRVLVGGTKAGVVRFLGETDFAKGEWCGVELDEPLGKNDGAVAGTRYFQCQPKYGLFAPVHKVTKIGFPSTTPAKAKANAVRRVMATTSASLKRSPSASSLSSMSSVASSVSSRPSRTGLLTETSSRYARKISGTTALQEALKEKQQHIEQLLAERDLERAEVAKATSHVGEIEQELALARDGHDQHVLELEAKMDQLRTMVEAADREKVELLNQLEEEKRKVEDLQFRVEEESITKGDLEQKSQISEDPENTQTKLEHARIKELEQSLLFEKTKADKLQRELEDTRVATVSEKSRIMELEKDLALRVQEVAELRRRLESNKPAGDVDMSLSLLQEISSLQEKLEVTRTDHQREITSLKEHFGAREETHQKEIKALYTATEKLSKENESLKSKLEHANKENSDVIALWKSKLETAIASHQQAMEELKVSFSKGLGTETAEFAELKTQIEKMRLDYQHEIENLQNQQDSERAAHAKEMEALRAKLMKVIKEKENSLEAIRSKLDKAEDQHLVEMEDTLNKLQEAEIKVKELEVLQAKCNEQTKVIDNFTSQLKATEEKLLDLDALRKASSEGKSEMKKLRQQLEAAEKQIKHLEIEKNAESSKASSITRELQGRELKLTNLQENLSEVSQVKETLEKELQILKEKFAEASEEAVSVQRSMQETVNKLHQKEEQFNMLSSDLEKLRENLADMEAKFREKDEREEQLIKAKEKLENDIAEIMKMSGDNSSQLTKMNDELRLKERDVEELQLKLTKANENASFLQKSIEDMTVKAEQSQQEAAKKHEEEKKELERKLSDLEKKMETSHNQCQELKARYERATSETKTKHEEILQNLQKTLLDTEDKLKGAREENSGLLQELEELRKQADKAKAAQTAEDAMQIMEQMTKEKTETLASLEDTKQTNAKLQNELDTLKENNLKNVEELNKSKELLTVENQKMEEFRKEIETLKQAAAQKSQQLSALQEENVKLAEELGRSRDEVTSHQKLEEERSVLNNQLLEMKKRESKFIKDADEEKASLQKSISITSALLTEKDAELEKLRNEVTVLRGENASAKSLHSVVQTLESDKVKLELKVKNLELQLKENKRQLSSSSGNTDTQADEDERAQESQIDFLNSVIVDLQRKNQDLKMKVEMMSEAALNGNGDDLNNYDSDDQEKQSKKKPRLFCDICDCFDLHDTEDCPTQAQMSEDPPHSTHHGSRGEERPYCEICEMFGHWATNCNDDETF
Chain of UniProt P51790 (P51790 whole entry, looked up): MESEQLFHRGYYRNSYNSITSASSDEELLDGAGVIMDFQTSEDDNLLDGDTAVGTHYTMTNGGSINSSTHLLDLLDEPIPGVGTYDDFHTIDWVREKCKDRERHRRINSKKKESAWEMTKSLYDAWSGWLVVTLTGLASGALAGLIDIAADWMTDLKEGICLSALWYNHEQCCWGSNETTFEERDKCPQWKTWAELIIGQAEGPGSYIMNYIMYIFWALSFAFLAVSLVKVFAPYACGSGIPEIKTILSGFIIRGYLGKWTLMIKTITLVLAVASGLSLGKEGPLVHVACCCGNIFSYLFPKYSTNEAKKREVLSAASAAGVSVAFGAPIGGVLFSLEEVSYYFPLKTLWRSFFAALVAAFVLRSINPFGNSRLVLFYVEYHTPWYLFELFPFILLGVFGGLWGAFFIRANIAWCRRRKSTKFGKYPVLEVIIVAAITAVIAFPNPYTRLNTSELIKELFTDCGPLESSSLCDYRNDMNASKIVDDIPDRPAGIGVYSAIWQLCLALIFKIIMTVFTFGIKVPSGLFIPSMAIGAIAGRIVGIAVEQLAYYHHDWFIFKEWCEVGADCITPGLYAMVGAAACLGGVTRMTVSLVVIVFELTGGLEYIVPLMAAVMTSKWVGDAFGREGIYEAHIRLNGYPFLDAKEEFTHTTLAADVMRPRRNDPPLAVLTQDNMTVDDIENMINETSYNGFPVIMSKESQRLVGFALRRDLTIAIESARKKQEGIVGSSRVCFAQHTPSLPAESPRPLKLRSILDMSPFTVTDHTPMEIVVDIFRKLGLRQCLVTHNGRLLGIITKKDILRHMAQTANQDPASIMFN
Chain of UniProt Q7L7V1 (Q7L7V1 whole entry, looked up): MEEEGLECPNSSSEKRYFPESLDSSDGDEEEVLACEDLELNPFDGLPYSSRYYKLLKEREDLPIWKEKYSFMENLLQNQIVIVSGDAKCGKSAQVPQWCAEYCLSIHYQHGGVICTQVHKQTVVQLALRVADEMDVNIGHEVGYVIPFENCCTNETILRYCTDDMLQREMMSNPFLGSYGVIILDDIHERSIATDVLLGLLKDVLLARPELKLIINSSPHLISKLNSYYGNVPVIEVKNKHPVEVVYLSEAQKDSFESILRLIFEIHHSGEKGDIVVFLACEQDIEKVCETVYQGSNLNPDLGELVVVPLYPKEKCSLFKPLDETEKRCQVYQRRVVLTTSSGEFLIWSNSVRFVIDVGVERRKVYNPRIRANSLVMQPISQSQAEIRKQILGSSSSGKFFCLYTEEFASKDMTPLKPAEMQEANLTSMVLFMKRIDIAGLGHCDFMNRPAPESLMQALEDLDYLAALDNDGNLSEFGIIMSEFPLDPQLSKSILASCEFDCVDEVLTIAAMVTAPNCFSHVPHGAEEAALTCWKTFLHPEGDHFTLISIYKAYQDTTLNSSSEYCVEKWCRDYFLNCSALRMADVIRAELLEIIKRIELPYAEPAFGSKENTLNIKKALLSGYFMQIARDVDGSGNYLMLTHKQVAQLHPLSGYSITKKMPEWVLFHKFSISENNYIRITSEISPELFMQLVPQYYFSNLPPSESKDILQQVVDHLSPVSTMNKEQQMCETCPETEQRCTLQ
Chain of UniProt Q8IY22 (Q8IY22 whole entry, looked up): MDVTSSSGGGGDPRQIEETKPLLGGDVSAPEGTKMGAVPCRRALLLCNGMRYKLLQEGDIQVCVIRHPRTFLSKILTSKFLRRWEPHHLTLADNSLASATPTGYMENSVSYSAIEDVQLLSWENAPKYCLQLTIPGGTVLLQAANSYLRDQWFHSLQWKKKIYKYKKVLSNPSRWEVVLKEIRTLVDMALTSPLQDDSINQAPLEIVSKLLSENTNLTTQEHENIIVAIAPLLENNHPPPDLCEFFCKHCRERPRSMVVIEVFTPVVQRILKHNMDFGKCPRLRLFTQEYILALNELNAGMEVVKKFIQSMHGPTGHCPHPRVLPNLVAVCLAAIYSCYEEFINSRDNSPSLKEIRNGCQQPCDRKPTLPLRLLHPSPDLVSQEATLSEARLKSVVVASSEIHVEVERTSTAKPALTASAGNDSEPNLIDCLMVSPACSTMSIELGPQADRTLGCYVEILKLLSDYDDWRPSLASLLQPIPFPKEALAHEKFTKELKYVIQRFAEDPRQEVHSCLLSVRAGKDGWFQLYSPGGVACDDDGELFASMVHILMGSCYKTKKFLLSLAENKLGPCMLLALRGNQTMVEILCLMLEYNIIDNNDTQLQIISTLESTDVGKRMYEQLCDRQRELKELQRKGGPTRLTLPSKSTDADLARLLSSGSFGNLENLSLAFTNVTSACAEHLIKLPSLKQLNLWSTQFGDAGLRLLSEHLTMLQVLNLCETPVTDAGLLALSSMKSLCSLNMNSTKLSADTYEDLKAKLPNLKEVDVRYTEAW
Chain of UniProt P61024 (P61024 whole entry, looked up): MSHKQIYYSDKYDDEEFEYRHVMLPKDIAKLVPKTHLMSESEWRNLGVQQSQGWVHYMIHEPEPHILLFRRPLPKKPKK
Chain of UniProt P50570 (P50570 whole entry, looked up): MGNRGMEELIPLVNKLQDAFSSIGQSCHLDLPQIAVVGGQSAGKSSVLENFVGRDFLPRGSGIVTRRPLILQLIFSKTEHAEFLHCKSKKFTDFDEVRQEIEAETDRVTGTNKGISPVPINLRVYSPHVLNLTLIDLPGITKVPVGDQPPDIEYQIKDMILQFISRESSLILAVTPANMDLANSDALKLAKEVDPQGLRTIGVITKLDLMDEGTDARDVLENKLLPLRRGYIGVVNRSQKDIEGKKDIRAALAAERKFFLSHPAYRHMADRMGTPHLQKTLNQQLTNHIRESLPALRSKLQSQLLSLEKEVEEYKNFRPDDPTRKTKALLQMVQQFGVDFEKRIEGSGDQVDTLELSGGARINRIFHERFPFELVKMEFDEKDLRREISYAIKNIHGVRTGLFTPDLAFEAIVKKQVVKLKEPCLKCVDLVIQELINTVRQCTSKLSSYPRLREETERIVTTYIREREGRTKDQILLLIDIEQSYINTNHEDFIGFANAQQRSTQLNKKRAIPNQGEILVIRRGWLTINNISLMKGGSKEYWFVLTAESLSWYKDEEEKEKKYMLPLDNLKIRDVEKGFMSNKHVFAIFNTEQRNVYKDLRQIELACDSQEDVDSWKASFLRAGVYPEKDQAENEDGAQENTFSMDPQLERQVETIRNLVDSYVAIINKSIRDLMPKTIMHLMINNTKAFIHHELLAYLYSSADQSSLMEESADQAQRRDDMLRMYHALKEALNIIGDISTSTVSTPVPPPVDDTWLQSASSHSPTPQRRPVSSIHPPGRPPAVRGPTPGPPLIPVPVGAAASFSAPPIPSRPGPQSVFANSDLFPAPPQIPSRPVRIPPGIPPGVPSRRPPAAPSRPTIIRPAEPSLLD
Chain of UniProt Q6P3W2 (Q6P3W2 whole entry, looked up): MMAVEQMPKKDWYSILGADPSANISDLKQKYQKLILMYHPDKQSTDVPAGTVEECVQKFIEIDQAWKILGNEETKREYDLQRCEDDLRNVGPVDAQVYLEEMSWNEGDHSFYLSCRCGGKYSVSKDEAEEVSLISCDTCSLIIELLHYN
Chain of UniProt O14810 (O14810 whole entry, looked up): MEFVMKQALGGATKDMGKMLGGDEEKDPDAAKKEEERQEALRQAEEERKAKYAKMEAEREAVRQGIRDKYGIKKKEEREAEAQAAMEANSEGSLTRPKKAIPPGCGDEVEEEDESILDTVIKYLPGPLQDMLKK

log2 fold change, inactive:
DARS (UniProt P14868) 0.056
CLCN3 (UniProt P51790) 0.118
DONSON (UniProt Q9NYP3) -0.123
CRLS1 (UniProt Q9UJA2) 0.172
CNK3/IPCEF1 isoform 2 (UniProt G9CGD6) 0.06
DNAJC24 (UniProt Q6P3W2) -0.017
CHFR (UniProt Q96EP1) 0.057
CNOT2 (UniProt F8VRS8) 0.152
CYP4V2 (UniProt Q6ZWL3) -0.038
DNA2 (UniProt P51530) 0.127
DHX32 (UniProt Q7L7V1) 0.028
COG3 (UniProt Q96JB2) 0.123
DALRD3 (UniProt Q5D0E6) 0.074
DHRS13 (UniProt Q6UX07) 0.059
CKS1B (UniProt P61024) -0.004
COL6A3 (UniProt P12111) 0.002
DNM2 isoform 4 (UniProt P50570) 0.047
CSAD isoform 3 (UniProt Q9Y600) 0.075
CMIP (UniProt Q8IY22) 0.018
DDX4 (UniProt Q9NQI0) 0.101
CLIP1 isoform 2 (UniProt P30622) -0.035
COPS9 (UniProt Q8WXC6) -0.139

compound: O=C1NC(=O)C(c2cnc3ccccn23)=C1c1cn2c3c(cc(F)cc13)CN(C(=O)N1CCCCC1)CC2; test: as above
Summary of the method: as §1

log2 fold change, inactive:
DARS (UniProt P14868) 0.019
CLCN3 (UniProt P51790) -0.245
DONSON (UniProt Q9NYP3) 0.032
CRLS1 (UniProt Q9UJA2) 0.036
CINP isoform 3 (UniProt Q9BW66) 0.043
DNAJC24 (UniProt Q6P3W2) -0.014
CSDE1 isoform 3 (UniProt O75534) -0.1
CHFR (UniProt Q96EP1) 0.004
CYP4V2 (UniProt Q6ZWL3) 0.034
DNA2 (UniProt P51530) -0.027
DHX32 (UniProt Q7L7V1) 0.097
COG3 (UniProt Q96JB2) 0.06
CLIP1, A0A3B3ITA2 0.068
CSRP2 (UniProt Q16527) 0.016
DHRS13 (UniProt Q6UX07) -0.001
CHMP4A (UniProt H0YIN6) 0.287
CKS1B (UniProt P61024) -0.076
COL6A3 (UniProt P12111) -0.093
CSNK2A1 (UniProt P68400) -0.046
DNM2 isoform 4 (UniProt P50570) -0.014
DDR1 isoform 5 (UniProt Q08345) -0.026
CSAD isoform 3 (UniProt Q9Y600) 0.039
CMIP (UniProt Q8IY22) 0.021
CSNK1D (UniProt P48730) -0.002
CLASP2 (UniProt O75122) 0.194
CLIP1 isoform 2 (UniProt P30622) 0.002

compound: c1cn2cc(-c3ccc4cn[nH]c4c3)nc(Nc3ccc(N4CCOCC4)cc3)c2n1 [entospletinib]; test: as above
Summary of the method: as §1

log2 fold change, inactive:
DARS (UniProt P14868) 0.035
CLCN3 (UniProt P51790) 0.025
CPLX1 (UniProt O14810) 0.119
CNK3/IPCEF1 isoform 2 (UniProt G9CGD6) 0.008
CXCL14 (UniProt O95715) 0.033
CINP isoform 3 (UniProt Q9BW66) 0.009
DNAJC24 (UniProt Q6P3W2) -0.046
CHFR (UniProt Q96EP1) -0.083
DNA2 (UniProt P51530) -0.053
DHX32 (UniProt Q7L7V1) -0.002
COG3 (UniProt Q96JB2) -0.017
CSRP2 (UniProt Q16527) -0.132
DALRD3 (UniProt Q5D0E6) -0.046
CKS1B (UniProt P61024) -0.021
CSNK2A1 (UniProt P68400) 0.213
DNM2 isoform 4 (UniProt P50570) -0.02
DDR1 isoform 5 (UniProt Q08345) -0.153
CMIP (UniProt Q8IY22) -0.052
DESI2 (UniProt Q9BSY9) 0.116
CSNK1D (UniProt P48730) -0.076
DDX4 (UniProt Q9NQI0) 0.011
CLASP2 (UniProt O75122) -0.073
CLIP1 isoform 2 (UniProt P30622) -0.151
